Screening results as filed in PubChem BioAssay.
Hits are enriched below; roughly 6.5% of the tested compounds scored in any of these assays.
Vaccinia Venus – qHTS for Stage-Specific Inhibitors of Vaccinia Orthopoxvirus: Venus Reporter Primary qHTS. 0.46% of 330,000 active. Vaccinia virus Venus reporter expression, fluorescence. Potency, µM (doses to about 36.5 µM), actives largely listed as inhibitors; calls by dose curve; tested in A549 cells; further: nearly all actives have a fitted effect of over 30% in size
VACV mCherry inh – qHTS for Stage-Specific Inhibitors of Vaccinia Orthopoxvirus: mCherry Reporter Primary qHTS; Vaccinia virus mCherry reporter infection, fluorescence; Potency, µM (doses to about 36.5 µM), hits mostly inhibitors; 0.63% of 310,000 active; AID 720579, 2013; calls by dose curve; tested in A549 cells; further: nearly all actives have a fitted effect of over 35% in size
HCMV antiviral – qHTS Assay for inhibitors of the human cytomegalovirus (HCMV); 4.5% of 410,000 active; HFF cells, HCMV-luciferase reporter, 72 h; active compounds read low; activity change, negative = inhibition, % at 57.5 µM; in the data active means activity change below about -60%; inconclusive means no clear call, values can overlap the other calls; inactive means above about -39%
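Screen run at 2 compound doses on HFFs infected with reporter HCMV, MOI 1 PFU/cell. Luciferase activity from cell lysates at 72 h post infection gave inhibition relative to buffer-only and Salinomycin wells.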
FMDV antiviral – High Throughput Screening for Foot and Mouth Disease Virus Antivirals; FMDV antiviral cell-based qHTS; Potency, µM (titrated, usually from 57.9 µM), usual class: inhibitors; 1.2% of 410,000 active; AID 1159524, 2015; calls by dose curve; tested in HEK293T cells; further: read-out not given here; nearly all actives have a fitted effect of over 45% in size
LASV entry inh – qHTS for Inhibitors of binding or entry into cells for Lassa Virus; Potency, µM (highest dose often 37.9 µM), most hits filed as inhibitors; Lassa virus pseudotype entry inhibition, cell reporter; AID 540256, 2011; 1.2% of 300,000 active; calls by dose curve; tested in HEK293 cells; further: nearly all actives have a fitted effect of over 50% in size
Marburg entry inh – qHTS for inhibitors of binding or entry into cells for Marburg Virus. 1.8% of 300,000 active. Potency, µM (titrated, usually from 37.8 µM), most hits filed as inhibitors. Marburg virus pseudotyped entry inhibition, cell reporter; calls by dose curve; tested in HEK293 cells
A number is an active result; . = inactive; ? = inconclusive; / = not tested or not shown; [ ] = remark or other dose.

SMILES	Vaccinia Venus	VACV mCherry inh	HCMV antiviral	FMDV antiviral	LASV entry inh	Marburg entry inh
O=C(NCc1ccccc1)C1=CN2CCN(Cc3cccc(Cl)c3)C(=O)N=C2O1	/	/	.	/	/	/
O=C1/C(=C/c2cccs2)SC(=S)N1CC(=O)N1CCCCC1CCO (centres undefined)	/	/	-82.8	.	/	/
CCn1c(C)cc(C(=O)CSc2nnc(C3CC3)n2C2CC2)c1C	.	.	.	.	/	/
O=C(NCCN1CCN(Cc2ccc([N+](=O)[O-])cc2)CC1)C(=O)Nc1ccccc1	.	.	.	/	.	.
Cc1oc2c(c1C(=O)N1CCC(C)CC1)C(=O)c1ccccc1C2=O	?	?	?	?	.	?
CS(=O)(=O)c1ccc(Cl)c(NC(=O)CSc2n[nH]c(N)n2)c1	.	.	.	.	.	.
O=C1NCCCc2c1oc1ccc(O)cc21	/	/	-63	.	?	?
Cc1ccc(C)n1C1C(=O)N(Cc2ccc(C(C)C)cc2)c2c(F)cccc21 (centres undefined)	/	/	.	/	/	/
COc1ccc(Cn2ccnc2SCC(=O)NC2CCCCC2)cc1	.	.	.	.	?	.
CCCNC(=O)COC(=O)c1c2c(nc3ccccc13)CCC2	.	.	.	.	.	.
COc1ccc(/C=N/Nc2nc(C)cc(-c3ccccc3)n2)cc1OC	.	.	-86.3	.	.	?
CCOC(=O)/C(=C/C=C1\Sc2ccccc2N1CC)C(C)=O	.	.	/	.	?	?
COc1ccc2c(c1)CC(N1CCN(C)CC1)c1cc(OC)ccc1S2 (centres undefined)	?	?	-64.3	?	?	3.98µM
CCOc1ccc(CCN2C(=O)C(=O)N([C@@H](Cc3ccc(O)cc3)CN3CCC[C@H]3CN3C(=O)C(=O)NC[C@@H]3Cc3ccccc3)C[C@@H]2Cc2ccc(O)cc2)cc1	.	.	.	.	/	/
COc1ccc(/C=C/C=N/NC(=O)COc2ccc(OC)cc2)cc1	.	.	.	.	0.79µM	.
O=C(NCCCc1nc2ccccc2n1Cc1cccc(Cl)c1)c1ccco1	.[7.34 µM]	.[7.34 µM]	-76	?	.	?
CCOC(=O)c1cccc(C2=CC(=O)C[C@H](c3ccc(OC)c(OC)c3)C2)c1	.	.	.	39.8µM	/	/
Cn1nc(CC(=O)NCc2ccc(C(F)(F)F)cc2)c2ccccc2c1=O	/	/	.	16µM	.	?
N#Cc1cccc(-c2ccc3c(c2)COCC(=O)N3CCN2CCOCC2)c1	/	/	.	/	/	/
CC1CCN(C(=O)C(C)OC(=O)c2ccc(S(C)(=O)=O)c([N+](=O)[O-])c2)CC1 (centres undefined)	.	.	/	/	/	/
CC[C@@]1(O)C(=O)OCc2c1cc1n(c2=O)Cc2cc3c(N)cccc3nc2-1	?	?	-99	?	/	/
Nc1ncc(S(=O)(=O)c2ccc([N+](=O)[O-])cc2)s1	?	7.1µM	.	.	.	.
Cc1noc(-c2ccc(N(C)Cc3ccccc3)c([N+](=O)[O-])c2)n1	.	.	.	.	?	.
COCCn1c(C)cc(C(=O)CSc2nc3ccccc3s2)c1C	.	?	-83	16µM	?	?
Nc1ccc2ccc(NS(=O)(=O)N3CCCCC3)cc2c1	/	/	.	/	/	/
SMILES	Vaccinia Venus	VACV mCherry inh	HCMV antiviral	FMDV antiviral	LASV entry inh	Marburg entry inh
CCn1cc([N+](=O)[O-])c(C(=O)Nc2nc3ccc(OC)cc3s2)n1	/	/	-89	.	/	/
CC1CCCCC1N(C)C1CCN(C(=O)CNC(=O)/C=C/c2cccc(Cl)c2)CC1 (centres undefined)	/	/	-100.0	.	/	/
O=C(CCN1C(=O)/C(=C\c2ccccc2)SC1=S)Nc1ccc(C(=O)O)cc1	.	.	.	.	?	.
O=C1NC(Cc2ccc(O)cc2)c2nc3ccc(Br)cc3c(=O)n2-c2cc3ccccc3cc21 (centres undefined)	?	?	-94	?	/	/
O=S(=O)(CCOc1ccccc1)c1nc2ccccc2[nH]1	/	/	-68.6	.	.	.
CCOc1ccc(/C(O)=C2\C(=O)C(=O)N(c3ccccn3)C2c2ccccc2F)c(C)c1 (centres undefined)	.	.	.	?	/	/
Cc1ccccc1-c1cc2c(c(OC3CCOC3)c1)OCCN(C(=O)Cn1cccn1)C2 (centres undefined)	.	.	/	.	/	/
COc1cc2c(cc1OC)C(Cc1ccc(O)cc1)NCC2 (centres undefined)	.	.	-79	.	.	?
Cc1cccc(N2CCN(C(=O)c3cn(CC(C)C)c(=O)c4c3c3ccccc3n4C)CC2)c1C	?	?	.	.	.	.
CCOc1ccc(NC(=S)NC(=O)/C=C/c2ccc(OC)c(OC)c2)c([N+](=O)[O-])c1	.	.	?	.	?	14.6µM
Cc1c(N=Cc2c(O)n(CCc3ccc(F)cc3)c(=O)[nH]c2=O)c(=O)n(-c2ccccc2)n1C	.	?	-70.9	/	?	?
CCN1CCN(c2ccc(Nc3ccnc4ccccc34)cc2)CC1	/	/	?	.	/	/
CC(C)(C)c1ccc(C(=O)NNc2ncnc3c2cnn3-c2ccc(Cl)cc2)cc1	.	.	.	.	?	/
COc1ccc2c(c1)C(=NN)c1cc(OC)ccc1-2	.	.	-87	.	.	.
CN1CCN(C(=O)N2c3ccccc3C=Cc3ccccc32)CC1	.	.	.	.	?	10µM
CCOc1ccccc1NC(=O)NNC(=O)CCc1ccc(OC)cc1	.	.	.	.	?	.
Fc1ccccc1N1CCN(C2CCN(Cc3c[nH]c4ccccc34)CC2)CC1	.	.	.	/	?	9.2µM
COc1ccc(S[C@]2(C(=O)N3CCCC3)CC(=O)N(c3ccc4ccccc4c3)[C@@H]2c2ccc(OC)cc2)cc1	/	/	.	/	/	/
CCS(=O)(=O)CCSC1OC(COC(C)=O)C(OC(C)=O)C(OC(C)=O)C1OC(C)=O (centres undefined)	.	.	.	.	.	.
O=C(NCCC(F)(F)F)C1=CN2CCN(Cc3cccc(Cl)c3)C(=O)N=C2O1	/	/	.	/	/	/
Cc1ccc(NC(=O)C2(C)CCN2CCc2ccccc2)cc1 (centres undefined)	.	.	.	.	/	/
O=C(Nc1cccc(S(=O)(=O)N2CCCC2)c1)c1ccco1	/	/	.	.	/	/
COc1ccc(NCc2cccnc2)cc1	.	?	-86.2	.	.	.
CCn1cc([N+](=O)[O-])c(C(=O)Nc2ccn(C34CC5CC(CC(C5)C3)C4)n2)n1	.	.	.	.	.	?
Nc1nc2ccccc2n1CCOc1ccccc1Cl	?	/	.	?	.	11µM
SMILES	Vaccinia Venus	VACV mCherry inh	HCMV antiviral	FMDV antiviral	LASV entry inh	Marburg entry inh
O=C(Nc1nc2c(F)cc(F)cc2s1)c1ccccn1	?	?	-99	.	7.1µM	?
COc1cc2cc(CN(CCc3cccc(C)c3)C(=S)NCCCN(C)C)c(=O)[nH]c2cc1OC	.	.	-90	.	?	?
CC(C)(CNC(=O)CCNC(=O)c1ccc(Br)cc1)N1CCOCC1	.	.	.	.	.	?
Cc1cccc(N2CCN(C(=O)c3ccc4nc(-c5ccco5)c(-c5ccco5)nc4c3)CC2C)c1 (centres undefined)	/	/	.	25µM	?	?
Cc1cc(Nc2cccc(Cl)c2C)n2nc(Cc3ccccc3)nc2n1	.	.	.	?	.	.
COc1cc(/C=C2\C(=N)N3N=C(S(C)(=O)=O)SC3=NC2=O)ccc1OC(=O)c1ccco1	/	/	.	.	/	/
